# Reference: PubChem BioAssay (Tox21)
# Results filed as inconclusive are left out. A number with no mark means an inactive call. Calls follow the shape of the full dose curve.
# Target: Peroxisome proliferator-activated receptor delta (Homo sapiens) (UniProt Q03181)
# Assay: qHTS assay to identify small molecule agonists of the peroxisome proliferator-activated receptor delta (PPARd) signaling pathway (AID 743212)
# Details: HEK293H PPARd-UAS-bla, beta-lactamase FRET ratio, 17 h; series mostly up to 62.6 µM; activation: at the top concentration
# Text: U.S. Tox21 Program National Center for Advancing Translational Sciences [NCATS] NIH Chemical Genomics Center [NCGC] U.S. Environmental Protection Agency [EPA] National Institutes of Environmental Health Sciences [NIEHS] National Toxicology Program [NTP] U.S. Food and Drug Administration [FDA] Tox21 Assay Overview: The peroxisome proliferator-activated receptors (PPARs) are lipid-activated transcription factors of the nuclear receptor superfamily with three distinct subtypes namely PPAR alpha, PPAR delta (PPARd) and PPAR gamma. All these subtypes heterodimerizes with Retinoid X receptor (RXR) and have different physiological functions. […] To identify the compounds that activate PPAR-delta signaling, GeneBLAzer PPAR delta UAS-bla HEK293H cell line (Invitrogen, Carlsbad, CA, USA) containing a beta-lactamase reporter gene under the control of an Upstream Activator Sequence (UAS) was used to screen the Tox21 compound library.
# Tox21 Assay Protocol Summary: PPARd-bla cells were dispensed at 3000 cells/6uL/well in 1536-well black wall/clear bottom plates using a Multidrop Combi (Thermo Fisher Scientific, Waltham, MA) dispenser. After the assay plates were incubated at 37 C and 5% CO2 for 5 h, 23 nL of compounds dissolved in DMSO, positive controls or DMSO only was transferred to the assay plate by a Pintool station (Kalypsys, San Diego, CA). The assay plates were incubated at 37C for 17 h. After 1 uL of LiveBLAzerTM B/G FRET substrate was added using a Bioraptr Flying Reagent Dispenser (FRD) workstation (Beckman Coulter, Indianapolis, IN, USA), the plates were incubated at room temperature for 2 h, and fluorescence intensity was measured by an Envision plate reader (PerkinElmer, Shelton, CT).
# % is scaled to controls: 0 for no effect and ±100 for the full control effect.
# Chain of Peroxisome proliferator-activated receptor delta (Homo sapiens) (Q03181 whole entry, looked up): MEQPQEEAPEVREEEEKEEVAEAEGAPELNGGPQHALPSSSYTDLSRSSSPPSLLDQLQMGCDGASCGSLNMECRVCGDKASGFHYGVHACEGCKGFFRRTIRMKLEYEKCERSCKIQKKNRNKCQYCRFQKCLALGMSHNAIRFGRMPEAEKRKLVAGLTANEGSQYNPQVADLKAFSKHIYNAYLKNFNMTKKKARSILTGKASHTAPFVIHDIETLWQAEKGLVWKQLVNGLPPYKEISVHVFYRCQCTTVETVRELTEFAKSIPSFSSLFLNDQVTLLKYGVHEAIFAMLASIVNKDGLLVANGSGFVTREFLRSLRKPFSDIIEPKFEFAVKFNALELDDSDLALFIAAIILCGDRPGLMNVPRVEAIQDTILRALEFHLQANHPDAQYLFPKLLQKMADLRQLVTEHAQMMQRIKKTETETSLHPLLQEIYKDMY
row,Compound,activation
1,CCNC(=O)N1CCN(CCCC(c2ccc(F)cc2)c2ccc(F)cc2)CC1,-2.43%
2,CCCCC(CC)C(=O)OCCOCCOCCOCCOC(=O)C(CC)CCCC (stereo not given),-3.5%
3,CC(=O)[C@H]1CC[C@H]2[C@@H]3C[C@H](C)C4=CC(=O)CC[C@]4(C)[C@H]3[C@@H](O)C[C@]12C,-6.07%
4,Nc1nc(Cl)nc2c1ncn2[C@@H]1O[C@H](CO)[C@@H](O)[C@@H]1F,-3.61%
5,O=C(O)c1c(O)c(-c2ccccc2)nc2ccccc12,1.09%
6,CC1(C)C(=O)N(Br)C(=O)N1Cl,0.864%
7,CCCCCCCCCCCC(=O)[O][Sn]([CH2]CCC)([CH2]CCC)[O]C(=O)CCCCCCCCCCC,0.214%
8,CC(=O)OCC(=O)[C@@]12OC(C)(C)O[C@@H]1C[C@H]1[C@@H]3C[C@H](F)C4=CC(=O)C=C[C@]4(C)[C@@]3(F)[C@@H](O)C[C@@]12C,0.555%
9,Cc1ccnc2ccccc12,0.154%
10,CC[C@H](NC(=O)c1cc(F)ccc1NS(=O)(=O)c1cccc2cccnc12)c1ccccc1,-4.62%
11,CC(C)(O)c1ccccc1CC[C@@H](SCC1(CC(=O)O)CC1)c1cccc(/C=C/c2ccc3ccc(Cl)cc3n2)c1,0.542%
12,CC1CC(O)CC(C)(C)C1 (stereo not given),0.96%
13,CC(=O)Oc1ccc(C(=C2CCCCC2)c2ccc(OC(C)=O)cc2)cc1,-4.18%
14,CC(C)C(=O)O,1.85%
15,Brc1cc(-c2ccc(Br)c(Br)c2Br)cc(Br)c1Br,-9.3%
16,CC(=O)Nc1ccccc1C,-0.381% [at 81.1 µM]
17,CCCCOC(=O)CCS,-0.595%
18,CC(C)(CCl)c1ccccc1,-0.423%
19,Cc1nc2ccccn2c(=O)c1CCN1CCC(C(=O)c2ccc(F)cc2)CC1,-1.25%
20,Cc1ccccc1N1C(=O)c2cc(S(N)(=O)=O)c(Cl)cc2NC1C (stereo not given),-7.33%

row,Compound,activation
1,CCOC(=O)CC(=O)C(=O)OCC,0.0958%
2,CCCOCCOCCO,2.65%
3,CCC(C)(O)CCC=C(C)C (stereo not given),0.71%
4,OCCSc1ccccc1,-1.54%
5,Nc1ccc(S(=O)(=O)O)c(N)c1,-1.91%
6,NC(=O)Nc1ccc(Cl)cc1,1.34%
7,ON(Cc1ccccc1)Cc1ccccc1,1.27%
8,CCN(CC)CCNC(=O)c1ccc(NC(C)=O)cc1,2.37%
9,CCn1nc(C)c2c1C(=O)NCC(c1ccc(O)cc1)=N2,-1.12%
10,Cc1cnc(C)c(C)n1,2.6% [at 81.1 µM]
11,CCC(=O)OC/C=C/c1ccccc1,-1.07%
12,NCC1CCCC(CN)C1 (stereo not given),0.0088%
13,CNC(=S)NC,-1.72%
14,CCC(C(=O)OCCN(CC)CC)c1ccccc1 (stereo not given),1.07%
15,CC(=N\O)/C(C)=N/O,0.0434%
16,CC(COc1ccc(C(C)(C)C)cc1)OS(=O)OCCCl (stereo not given),3.36% [at 81.1 µM]
17,CO[C@H]1O[C@H](CO)[C@@H](O)[C@H](O)[C@H]1O,3.96%
18,O=C(O)Cc1ccc(-c2ccccc2)cc1,-2.29%
19,Cc1cc2nc3ccc(=[N+](C)C)cc-3sc2cc1N,3.7%
20,CN(C(=O)C(Cl)Cl)c1ccc(OC(=O)c2ccco2)cc1,1.61%
